{"source": "the supplement of paper PMC9399229", "note": "“And” between values parts separate entries of the source, which are not always exact repeats. Equal entries are not always repeated. ± gives the standard deviation of the averaged measurements. Over roughly 1,900 compounds, “relative cell viability (CellTiter-Glo), compound alone” has its median near 1; the lowest 2% begin near 0.16. The sample holds the lowest values, similar compounds and a random draw of the others, so the mix is not that of the screen.", "data": [{"system": "Hep3B", "assay": "relative cell viability (CellTiter-Glo), compound alone (fraction); higher = more viable cells (less growth inhibition)", "conditions": "cabozantinib 0 µM; 4 days", "values": [{"smiles": "Cc1ccc(C(=O)c2cc(O)c(O)c([N+](=O)[O-])c2)cc1", "note": "[Tolcapone]", "relative cell viability": "1.05 ± 0.076"}, {"smiles": "C=CC(=O)Nc1ccc2ncnc(Nc3cccc(Br)c3)c2c1", "relative cell viability": "1.48 ± 0.24"}, {"smiles": "NC(=S)N/N=C/c1ncccc1N", "note": "[Triapine]", "relative cell viability": "1.17 ± 0.017"}, {"smiles": "COc1cc(Nc2ncc(F)c(Nc3ccc4c(n3)N(COP(=O)(O)O)C(=O)C(C)(C)O4)n2)cc(OC)c1OC", "note": "[Fostamatinib (R788)]", "relative cell viability": "0.843 ± 0.025"}, {"smiles": "C/C(=C\\c1ccc(C(=O)O)cc1)c1ccc2c(c1)C(C)(C)CCC2(C)C", "note": "[TTNPB (Arotinoid Acid)]", "relative cell viability": "1.11 ± 0.1"}, {"smiles": "CO[C@H]1C[C@@H]2CC[C@@H](C)[C@@](O)(O2)C(=O)C(=O)N2CCCC[C@H]2C(=O)O[C@H]([C@H](C)C[C@@H]2CC[C@@H](OP(C)(C)=O)[C@H](OC)C2)CC(=O)[C@H](C)/C=C(\\C)[C@@H](O)[C@@H](OC)C(=O)[C@H](C)C[C@H](C)/C=C/C=C/C=C/1C", "note": "[Ridaforolimus (Deforolimus, MK-8669)]", "relative cell viability": "1.07 ± 0.074"}, {"smiles": "CC(=O)Nc1ccccc1", "note": "[Acetanilide]", "relative cell viability": "1.17 ± 0.044"}, {"smiles": "CC(C)(C)C(=O)Nc1ccc2c(c1)C(=O)C(=O)c1ccccc1-2", "relative cell viability": "0.0728 ± 0.012"}, {"smiles": "CC1=CC(=O)c2ccccc2C1=O", "note": "[Menadione]", "relative cell viability": "0.9362 ± 0.0074"}, {"smiles": "NC(=O)CCCSc1nc(N)nc(-c2c(Cl)cc3c4c(cccc24)COC3)n1", "relative cell viability": "0.19 ± 0.026"}, {"smiles": "O=C(/C=C/c1cccc(S(=O)(=O)Nc2ccccc2)c1)NO", "note": "[Belinostat (PXD101)]", "relative cell viability": "0.216 ± 0.019"}, {"smiles": "Cc1[nH]c2ccccc2c1CCNCc1ccc(/C=C/C(=O)NO)cc1", "note": "[Panobinostat (LBH589)]", "relative cell viability": "0.12 ± 0.019"}, {"smiles": "Cc1[nH]c2ccccc2c1CCNC(=O)c1cccs1", "relative cell viability": "1.19 ± 0.067"}, {"smiles": "Cn1cc(-c2ccncc2)c(-c2ccc(OCc3ccc4ccccc4n3)cc2)n1", "relative cell viability": "1.13 ± 0.025"}, {"smiles": "COc1cc(Br)c(Nc2nc(-c3c(C)nc4ncccn34)cs2)c(Br)c1", "relative cell viability": "0.601 and 0.575"}, {"smiles": "CC(ONC(=O)c1cc(C(F)(F)F)cc(C(F)(F)F)c1)C(=O)Nc1ccc(Cl)cc1", "note": "(stereo not drawn)", "relative cell viability": "1.02 ± 0.094"}, {"smiles": "O=C(Nc1cc(C(F)(F)F)cc(C(F)(F)F)c1)c1cc(Cl)ccc1O", "relative cell viability": "0.0996 ± 0.0025"}, {"smiles": "O=C(Nc1ccccc1)c1ccccc1O", "note": "[Salicylanilide]", "relative cell viability": "1.147 ± 0.0051"}, {"smiles": "CN1CCN(Cc2ccc(-c3cnc4[nH]cc(-c5ccc6[nH]ccc6c5)c4c3)cc2)CC1", "relative cell viability": "0.791 ± 0.033"}, {"smiles": "CCNC(=O)c1[nH]nc(-c2cc(Cl)c(O)cc2O)c1-c1ccc(OC)cc1", "relative cell viability": "0.348 ± 0.025"}, {"smiles": "CCNC(=O)c1noc(-c2cc(C(C)C)c(O)cc2O)c1-c1ccc(CN2CCOCC2)cc1", "relative cell viability": "0.176 ± 0.04"}, {"smiles": "CCNC(=O)c1noc(-c2cc(Cl)c(O)cc2O)c1-c1ccc(OC)cc1", "relative cell viability": "0.15572 ± 2.3e-05"}, {"smiles": "COc1ccc2cccc(CCNC(C)=O)c2c1", "note": "[Agomelatine]", "relative cell viability": "1.1 ± 0.097"}, {"smiles": "CC(=O)Nc1ccc(NC(=S)NC(=O)c2ccc(C(C)(C)C)cc2)cc1", "note": "[Tenovin-1]", "relative cell viability": "0.269 ± 0.0096"}, {"smiles": "CC1(C)CC[C@]2(NC(=O)C(C)(F)F)CC[C@]3(C)[C@H](C(=O)C=C4[C@@]5(C)C=C(C#N)C(=O)C(C)(C)[C@@H]5CC[C@]43C)[C@@H]2C1", "note": "[Omaveloxolone (RTA-408)]", "relative cell viability": "0.206 ± 0.0087"}, {"smiles": "COc1cc(N2CCN(C)CC2)ccc1Nc1nccc(-c2cn(C)c3cnccc23)n1", "relative cell viability": "1.05 ± 0.027"}, {"smiles": "CC(=O)N1CCN(CCOc2ccc(C3CCN(C4=Nn5c(nnc5C(F)(F)F)CC4)CC3)cc2)CC1", "relative cell viability": "1.3 ± 0.037"}, {"smiles": "CNc1cc(-c2cccc(Cl)c2Cl)nc(N)n1", "relative cell viability": "1.1 ± 0.021"}, {"smiles": "Cc1[nH]nc2ccc(-c3cncc(OC[C@@H](N)Cc4ccccc4)c3)cc12", "relative cell viability": "0.123 ± 0.0016"}, {"smiles": "Cn1nc(C(C)(C)C)cc1C(=O)N[C@@H](Cc1cccc(Cl)c1)C(=O)NCC#N", "note": "[Cathepsin Inhibitor 1]", "relative cell viability": "1.151 ± 0.011"}, {"smiles": "O=C(NCc1ccc(Oc2ccccc2)cc1)c1nc(-c2cc(Br)c(O)c(Br)c2)no1", "relative cell viability": "1.13 ± 0.022"}, {"smiles": "Cn1cc(CNCC2CCN(c3ncc(C(=O)NO)cn3)CC2)c2ccccc21", "relative cell viability": "0.163 ± 0.029"}, {"smiles": "O=C(NC1CC1)c1cc(-c2cccs2)on1", "note": "[Isoxazole 9 (ISX-9)]", "relative cell viability": "1.13 ± 0.015"}, {"smiles": "O=C(O)C(S)=Cc1c[nH]c2ccc(F)cc12", "relative cell viability": "1.27 ± 0.013"}, {"smiles": "Cc1cc(C)c(CNC(=O)c2cc(-c3ccc(N4CCN(C)CC4)nc3)cc3c2c(C)cn3C(C)C)c(=O)[nH]1", "relative cell viability": "1.078 ± 0.0077"}, {"smiles": "O=C(/C=C/c1ccc(O)cc1)c1ccc(O)cc1O", "note": "[Isoliquiritigenin]", "relative cell viability": "0.904 ± 0.33"}, {"smiles": "O=c1[nH]c(=O)n(C2CC(O)C(CO)O2)cc1Br", "note": "(stereo not drawn) [Bromodeoxyuridine (BrdU)]", "relative cell viability": "1.04 ± 0.082"}, {"smiles": "CN(C)Cc1ccc(S(=O)(=O)n2ccc(/C=C/C(=O)NO)c2)cc1", "note": "[Resminostat]", "relative cell viability": "0.781 ± 0.029"}]}]}
